About 83,000 compounds went through this panel and 20% of them were active in at least one assay; those are over-represented in the sample as a whole.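 A percent growth of 40 corresponds to 60% growth inhibition; 0 means no net growth; -100 means all cells died. Active threshold: below 10.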 Active and inactive are the calls of the source.

For 15 compounds, growth results are on record in PubChem BioAssay (NCI).

In this experiment the test system is NCI-H522 lung. Put plainly: NCI-60 one-dose screen, 48 h (100 = growth as untreated, 0 = no growth, -100 = all killed). The settings on record: 10 µM unless noted.
In the case of `Cc1ccc2c(c1)C(=O)/C(=C/c1ncc([N+](=O)[O-])n1C)O2`, the growth is -64.1% (active).

Consider `CCCc1nn(C)c2c(=O)[nH]c(-c3cc(S(=O)(=O)N4CCN(C)CC4)ccc3OCC)nc12`, for which the growth was 88.9% (inactive).

Turning to `Cc1ccc(NC(=O)Nc2ccc(-c3cccnc3)cc2N2CCC(CO)CC2)cc1`, the growth was 9.32% (active).

Consider `O=C(Nc1cccc([N+](=O)[O-])c1)c1cccc(C(=O)Nc2cccc([N+](=O)[O-])c2)c1`, for which the growth is 22.5% (inactive).

With `O=C(Nc1nc(-c2ccccc2)cs1)c1cc(O)c(O)c(O)c1`, the growth was -29.4% (active).

Regarding `CC(C)(C)c1ccc(C(O)CCCN2CCC(C(O)(c3ccccc3)c3ccccc3)CC2)cc1` (stereo not given), the growth is -74.6% (active).

With `Cc1cc(=O)n2n1-c1ccc(Cl)cc1NC(=O)C2`, the growth is 96.2% (inactive).

As for `CC(=O)NC1(C(=O)O)CCCC1`, the growth was 103% (inactive).

On to `Nc1nc(N)c([N+](=O)[O-])c(=O)[nH]1`, for which the growth was 103% (inactive).

Turning to `COc1ccc2nc(NC(=O)c3cc(-c4ccc(F)cc4)n4nc(-c5ccccc5)cc4n3)sc2c1`, the growth is 95.8% (inactive).

As for `Cc1ccc2c(c1)O/C(=C\c1ccc([N+](=O)[O-])o1)C2=O`, the growth was -66% (active).

Turning to `CCOC(=O)c1c2c(c(C)n1Cc1ccc(OC)cc1)-c1nc(N)ncc1CC2`, the growth is 114% (inactive).

`COc1cc2c(-c3nc4cc(Cl)c(F)cc4s3)cc(=O)oc2c(C)c1OC`: the growth is -83.9% (active).

On to `COc1cc(C(=O)/C=C/c2cccnc2Nc2ccccc2)cc(OC)c1OC`, for which the growth is -68.7% (active).

As to `O=C(C(Br)Br)C(Br)C(Br)c1ccccc1` (stereo not given), the growth was -33.3% (active).
